Screens: PubChem, National Center for Advancing Translational Sciences (NCATS)
IL-1B inflam inh: qHTS for Inhibitors of Inflammasome Signaling: IL-1-beta AlphaLISA Primary Screen. THP-1 LPS/ATP IL-1B secretion, AlphaLISA, 16 h; stronger effect = lower value. activity change, % at 57.5 µM. 360,000 tested, 4.7% active; in the data active = activity change below about -50%; inconclusive = mostly about -30% to -49%
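THP-1 cells pretreated 1 hr with compounds (up to 57.5 uM final), then stimulated with LPS (250 ng/mL final) plus ATP (1.25 mM final); secreted IL-1B measured by AlphaLISA after 16 hr, decreased signal indicating inhibition.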
CtBP-E1A blk: qHTS Assay for Inhibitors of the CtBP/E1A Interaction; 340,000 tested, 0.49% active; CtBP / adenovirus E1A interaction (AlphaScreen); AlphaScreen GST-E1A/His-CtBP binding, 1536-well; stronger effect = lower value; activity change, % (no concentration beside the values); AID 651724, 2012; in the data active = activity change below about -65%; inconclusive = mostly about -30% to -63%
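Homogeneous bead-based format: GST-tagged E1A captured on glutathione donor beads, His-tagged CtBP on nickel acceptor beads; compounds precede bead addition by 2 h at 37 °C.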
Six1-Eya2 blk: qHTS Assay for Inhibitors of the Six1/Eya2 Interaction | Homeobox protein SIX1 (Homo sapiens) + Protein phosphatase EYA2 (Homo sapiens), … | AlphaScreen GST-Six1/His-Eya2 binding, biochemical; stronger effect = lower value | activity change, % (test concentration not listed) | 360,000 tested, 0.56% active | AID 651725, 2012; in the data active = activity change below about -65%; inconclusive = mostly about -30% to -63%
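AlphaScreen luminescence read after one hour at 37 °C in darkness. Pin-transferred compounds met GST-Six1 and His-Eya2 protein (5X stock 250 nM/500 nM) plus glutathione donor and Ni-chelate acceptor beads (5X, 50 ug/mL).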
DT40 TDP1 no CPT: qHTS for Inhibitors of human tyrosyl-DNA phosphodiesterase 1 (TDP1): qHTS in cells in absence of CPT | AID 686978, 2013 | 420,000 tested, 15% active | Potency, µM (titrated, usually from 46.2 µM), hits mostly inhibitors | DT40 Tdp1-/- hTDP1 cells, no CPT, ATP luminescence, 48 h; note: nearly all actives have a fitted effect of over 55% in size
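Compound effects on proliferation are scored in DT40 Tdp1-/-;hTDP1 cells in the absence of CPT. ATP levels (CellTiter-Glo luminescence) are recorded after a ≥48 hr, 37 °C incubation.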
TDP1 block: qHTS Assay for Inhibitors of Tyrosyl-DNA Phosphodiesterase (TDP1). Potency, µM (highest dose often 130 µM), most hits filed as inhibitors. 350,000 tested, 0.28% active. Tyrosyl-DNA phosphodiesterase 1 (Homo sapiens), Q9NUW8. AID 485290, 2010. recombinant TDP1, AlphaScreen DNA substrate cleavage; note: nearly all actives have a fitted effect of over 40% in size
Target sequence (Q9NUW8 whole entry, looked up): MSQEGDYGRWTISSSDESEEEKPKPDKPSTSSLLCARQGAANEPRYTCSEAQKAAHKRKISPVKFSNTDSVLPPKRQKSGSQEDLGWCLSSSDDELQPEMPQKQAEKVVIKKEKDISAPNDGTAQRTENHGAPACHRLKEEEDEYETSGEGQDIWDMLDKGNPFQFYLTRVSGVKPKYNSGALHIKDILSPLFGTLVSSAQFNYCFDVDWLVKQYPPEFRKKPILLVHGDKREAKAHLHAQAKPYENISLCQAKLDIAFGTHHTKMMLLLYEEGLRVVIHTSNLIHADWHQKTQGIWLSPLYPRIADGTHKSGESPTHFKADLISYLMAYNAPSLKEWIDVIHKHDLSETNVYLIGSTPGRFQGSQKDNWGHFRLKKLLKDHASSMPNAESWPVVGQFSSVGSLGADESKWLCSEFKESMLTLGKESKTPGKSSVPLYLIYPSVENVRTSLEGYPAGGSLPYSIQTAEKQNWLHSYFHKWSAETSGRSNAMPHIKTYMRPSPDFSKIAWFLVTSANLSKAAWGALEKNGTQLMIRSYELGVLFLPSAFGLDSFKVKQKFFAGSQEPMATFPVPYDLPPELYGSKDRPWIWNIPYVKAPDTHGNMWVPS
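Recombinant E. coli-expressed Tdp1 (1 nM) preincubated with compound 15 min at RT, then 5'-biotin/3'-phosphotyrosine-FITC DNA substrate (15 nM) added for 5 min. AlphaScreen beads (10 ug/ml) added, 10 min RT; tyrosine-FITC cleavage read as signal loss.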
TDP1 cell CPT: qHTS for Inhibitors of human tyrosyl-DNA phosphodiesterase 1 (TDP1): qHTS in cells in presence of CPT; chicken DT40 Tdp1-/-;hTDP1 cells + 20 nM CPT, ATP luminescence, 48 h; Potency, µM (highest dose often 46.2 µM), actives largely listed as inhibitors; 420,000 tested, 12% active; note: nearly all actives have a fitted effect of over 55% in size
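Chicken DT40 Tdp1-/- cells stably complemented with human TDP1 were seeded at 400 cells/well in medium containing 20 nM camptothecin, exposed to pin-transferred compounds, and grown at 37 °C for at least 48 hr. Viability was read as ATP luminescence.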
Numbers stand for hits; 0 = inactive; ? = inconclusive; - = no result shown; [ ] = another dose, or the depositor's remark. An excerpt weighted towards active compounds, which were near 18% of everything screened. Unless noted, calls come from the whole dose curve; as a rule, active = well fitted curve in the direction sought with a large enough effect; inconclusive = small, poorly fitted or top-dose-only effect, or another doubt; inactive = no such curve, though single readings can be large; an effect the other way counts as inactive or inconclusive.

SMILES	IL-1B inflam inh	CtBP-E1A blk	Six1-Eya2 blk	DT40 TDP1 no CPT	TDP1 block	TDP1 cell CPT
COc1ccc(CC(=O)N2CCCc3ccccc32)cc1OC	0	0	0	?	0	0
Cc1ccc(NS(=O)(=O)c2ccc3[nH]c4c(c3c2)CCCCCC4)cc1C	-	-	-	16µM	0	?
COCCCn1c(=N)c(C(=O)NCc2ccc3c(c2)OCO3)cc2c(=O)n3cccc(C)c3nc21	0	0	0	0	-	0
Cc1cc(Nc2ccccc2)c2c([N+](=O)[O-])cc(C)c(C)c2n1	0	?	?	23.1µM	0	9.2µM
COCCCn1c(=N)c(C(=O)NCc2cccnc2)cc2c(=O)n3cc(C)ccc3nc21	-	-	-	0	-	0
Cc1cc(C)n(-c2ccc(C(=O)OCC(=O)NCc3ccc(F)cc3)cc2)n1	0	0	0	0	0	0
Nc1nc(-c2ccccc2Br)cs1	0	0	0	0	0	0
CN(C)c1ccc(NC(=O)C2CCCN(S(=O)(=O)c3ccccc3)C2)cc1 (stereo not given)	0	0	0	23.1µM	0	14.6µM
CCOC(=O)c1sc(NC(C)=O)cc1C	0	0	0	0	0	0
COc1ccc(C(=O)NC(c2ccccc2Cl)c2cc(Cl)c3cccnc3c2O)cc1 (stereo not given)	-	-	-	13µM	0	8.2µM
Cn1cc(CN2CCN(c3ccc(Cl)cn3)CC2)c(-c2ccccc2F)n1	?	0	0	?	0	?
CC(C)(C)C(=O)Nc1ccc(-c2nc3ccc(NC(=O)C(C)(C)C)cc3[nH]2)cc1	-	-	-	1.2µM	0[12.3 µM]	0.65µM
CNC(=O)C1CC(=O)N(c2ccc(OCC(=O)Nc3ccc(F)cc3)cc2)C1 (stereo not given)	0	0	0	0	-	0
Clc1cccc(N/N=C/c2ccncc2)c1	-53	0	0	?	0	0
O=C(NCc1ccccc1)c1ccc(-c2ccccc2F)o1	0	0	0	0	0	0
Cc1ccc(C)c(NC(=O)N2CCN3CCCCC3C2)c1 (stereo not given)	-	-	-	0	0	0
COC(=O)[C@H](C)N(Cc1ccc(Cl)c(Cl)c1)S(=O)(=O)CCNC1CCCC1	?	0	0	21µM	-	?
C=CC[C@H](CC(=O)N[C@H](CO)Cc1ccccc1)C(=O)N[C@@H](COC(=O)[C@@H](CC=C)CC(=O)OC(C)(C)C)Cc1c[nH]c2ccccc12	0	0	0	?	0	?
CCOc1ccc(NC(=O)c2ccccn2)cc1	0	0	0	13µM	0	0
O=C(CCC1CCCN(C(=O)c2ccc3c(c2)OCCO3)C1)NCc1ccccc1F (stereo not given)	0	0	0	0	0	0
COc1ccccc1OCCCn1cc(C#N)c2ccccc21	0	0	0	?	0	0
COc1ccc(CN2CC(=O)N3[C@H]4c5cc(C)ccc5OC[C@@H]4[C@H](c4ccccc4)[C@]3(C)C2=O)cc1	0	0	0	20.6µM	0	?
Oc1cc2c(c(Cl)c1O)CCNC[C@H]2c1ccccc1	-	-	-	17µM	0	12µM
CCOc1cc(/C=C2/SC(=S)NC2=O)ccc1OC(=O)c1ccco1	-50.9	?	0	11.6µM	0	23.1µM
CCCc1c(C(=O)N/N=C(\C)c2ccccc2O)nnn1-c1nonc1N	0	0	0	8.2µM	-	8.2µM
SMILES	IL-1B inflam inh	CtBP-E1A blk	Six1-Eya2 blk	DT40 TDP1 no CPT	TDP1 block	TDP1 cell CPT
COc1ccc2nc3sc(C(=O)N4CCN(C)CC4)cc3cc2c1	0	0	0	0	0	0
CC(O)(c1cccc(F)c1)c1nc(-c2csc3ccccc23)cs1 (stereo not given)	0	0	0	?	-	?
O=C(Nc1ccc2c(c1)OCCO2)C(C1CC1)N1CCN(c2ccc(F)cc2)CC1 (stereo not given)	0	0	0	?	-	?
CCCCNC(=S)N(C)/N=C/c1c(C)[nH]c2ccccc12	0	0	0	0	0	0
CCOC(=O)c1c(C)[nH]c(C(=O)Cn2c(=O)c3c(ncn3CC)n(Cc3ccccc3)c2=O)c1C	0	0	0	?	0	26µM
CCn1ncc(/C=N\NC(=O)c2ccc3c(c2)c(C)c(C)n3Cc2ccccc2)c1C	0	0	0	?	0	0
Cc1cc(OC(C)C(=O)Nc2cccnc2)ccc1Cl (stereo not given)	0	0	0	?	0	?
O=C(Cn1nnc(-c2ccccc2)n1)N=Nc1c(O)[nH]c2ccccc12	0	0	0	0	0	0
COc1ccc2cc(C(=O)C3CCCN(C(=O)c4snnc4C)C3)ccc2c1 (stereo not given)	?	0	0	23µM	0	16µM
CCN(CC)CCn1c(SCC(=O)NCCC2=CCCCC2)nc2c(sc3ccccc32)c1=O	-60	0	0	?	0	?
FC(F)(F)Oc1ccccc1C(c1nnnn1C1CCCC1)N1CCN(C/C=C/c2ccccc2)CC1 (stereo not given)	0	0	0	16µM	-	?
COc1ccc(OC)c(-c2csc(NC(=O)CSc3ccc([N+](=O)[O-])cc3)n2)c1	-68.5	?	0	16.4µM	0	?
CCN(CC)S(=O)(=O)c1cccc(-c2nnc(SCCCC(=O)c3ccc(F)cc3)o2)c1	0	0	0	?	0	?
Cc1ccc(N(Cc2ccccc2)C(=O)c2cc(S(=O)(=O)N3CCOCC3)ccc2N2CCCC2)cc1	0	0	0	20.6µM	-	20.6µM
CCOc1ccc(S(=O)(=O)N(CCO)CCO)cc1-c1nc2c(C(C)(C)C)nn(C)c2c(=O)[nH]1	?	0	0	18µM	0	?
Cc1cc2cc(CCNC(=O)c3ccc(S(=O)(=O)N4CCCC4)cc3)c(=O)[nH]c2cc1C	0	0	0	21µM	0	18µM
Oc1ccc(NCc2ccccc2OCc2ccccc2F)cc1	0	?	0	16.4µM	0	18.4µM
Cc1ccc(NC(=O)Cn2ncn3c(cc4ccccc43)c2=O)cc1F	0	0	0	0	0	0
Cc1ccc(S(=O)(=O)Oc2ccc(N3C(=O)C4C5CCC(C5)C4C3=O)cc2)cc1 (stereo not given)	0	0	0	23µM	0	4.1µM
Cc1sc2ncnc(N/N=C/c3ccc(O)cc3)c2c1C	0	0	?	?	0	?
CCCCC1CCC(C(=O)N2CC(=O)Nc3ccc(C)cc3C2c2ccc(F)cc2)CC1 (stereo not given)	-	-	-	?	0	9.2µM
